These results are taken from PubChem BioAssay.

The structures appear in SMILES notation. Some of the results follow. Records with an inconclusive call do not appear. Activity calls are given as the source filed them.

In assay [1] the target is Solute carrier family 12 member 5 (Homo sapiens) (UniProt Q9H2X9). In words: KCC2 modulators in sodium-free buffer, confirmation, cell-based, HEK293 KCC2, thallium flux, secondary assay (AID 1713). The following applies: FluoZin2 fluorescence, at 10 µM, stronger effect = higher value.
Sequence of Solute carrier family 12 member 5 (Homo sapiens) (Q9H2X9 whole entry, looked up): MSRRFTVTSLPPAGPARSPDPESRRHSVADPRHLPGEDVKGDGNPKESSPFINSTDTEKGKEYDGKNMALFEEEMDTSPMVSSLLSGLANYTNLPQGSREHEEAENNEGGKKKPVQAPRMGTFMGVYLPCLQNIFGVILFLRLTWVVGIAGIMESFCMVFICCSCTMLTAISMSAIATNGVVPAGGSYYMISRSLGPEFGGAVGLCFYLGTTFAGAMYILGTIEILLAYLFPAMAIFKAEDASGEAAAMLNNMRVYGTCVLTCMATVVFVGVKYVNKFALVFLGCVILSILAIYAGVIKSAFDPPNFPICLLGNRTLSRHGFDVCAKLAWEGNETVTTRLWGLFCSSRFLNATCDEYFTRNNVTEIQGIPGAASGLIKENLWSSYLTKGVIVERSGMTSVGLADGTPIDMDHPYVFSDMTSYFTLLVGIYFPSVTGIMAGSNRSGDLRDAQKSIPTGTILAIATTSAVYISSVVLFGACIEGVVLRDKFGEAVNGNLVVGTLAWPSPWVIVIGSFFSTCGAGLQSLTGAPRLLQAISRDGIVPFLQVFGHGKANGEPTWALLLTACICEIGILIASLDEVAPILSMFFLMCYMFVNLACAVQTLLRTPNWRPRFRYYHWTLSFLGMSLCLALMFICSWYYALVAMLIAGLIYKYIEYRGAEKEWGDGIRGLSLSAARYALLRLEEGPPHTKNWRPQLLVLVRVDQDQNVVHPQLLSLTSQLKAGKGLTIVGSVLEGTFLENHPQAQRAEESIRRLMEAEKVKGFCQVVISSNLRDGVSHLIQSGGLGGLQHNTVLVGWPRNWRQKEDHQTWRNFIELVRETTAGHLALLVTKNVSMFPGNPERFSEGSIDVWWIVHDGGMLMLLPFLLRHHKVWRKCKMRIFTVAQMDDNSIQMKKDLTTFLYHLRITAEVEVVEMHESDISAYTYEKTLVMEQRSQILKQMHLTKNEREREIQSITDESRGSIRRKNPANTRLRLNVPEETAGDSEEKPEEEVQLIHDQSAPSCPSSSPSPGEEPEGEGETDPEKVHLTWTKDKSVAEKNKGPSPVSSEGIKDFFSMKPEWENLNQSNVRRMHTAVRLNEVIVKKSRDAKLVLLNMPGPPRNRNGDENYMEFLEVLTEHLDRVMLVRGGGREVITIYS
Assay [2] in a line: PubChem AID 1714.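 Also: raw slope of fluorescence over initial fluorescence between 10 and 20 s after thallium.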 To be noted: HEK293-KCC2 + bumetanide/ouabain, thallium flux FluoZin2; at 10 µM; stronger effect = higher value.
Assay [3] has as its target Solute carrier family 12 member 5 (Homo sapiens) (UniProt Q9H2X9). In words: KCC2 modulators without ouabain present, confirmation, cell-based, HEK293 KCC2, thallium flux, FluoZin2, secondary assay 2 (AID 1715;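 active = thallium flux slope more than 3 SD above or below the plate's solvent-only control mean, mostly below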;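 also: raw slope with 0.1% DMSO as baseline and bumetanide as block control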). To be noted: HEK293-KCC2, thallium flux FluoZin2 fluorescence; at 10 µM; actives lie on both sides; F/F0 rise rate, 10–20 s post-thallium.
The target is the same in assay [4]. The experiment in a line: KCC2 inhibitors and activators, ouabain retest, confirmation, HEK-KCC2 cells (AID 1717;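 active = thallium flux slope beyond 3 SD from same-plate DMSO control mean in most replicates, usually higher, sometimes lower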;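 also: slope of initial-normalized fluorescence between seconds 10 and 20 after thallium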). The following applies: HEK293-KCC2, thallium flux FluoZin2 fluorescence, at 10 µM, bidirectional: low = inhibitor, high = activator.
The nature of assay [5]: native HEK Tl+ uptake effects, second counter-screen – HEK cells, counterscreen 2, counter-screen for KCC2 modulator project, confirmation (AID 1718;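 active = thallium flux slope above the same plate's solvent-control mean plus 3 SD in both duplicate wells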;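 also: run without ouabain in cells lacking the KCC2 cotransporter; slope of fluorescence scaled to its starting value between 10 and 20 s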). The following applies: HEK293 parental, thallium flux FluoZin-2 fluorescence slope; at 10 µM. In general terms: The purpose of a counterscreen is to sort out artefacts and off-target activity.
Assay [6] in a line: thallium flux modulation in parental HEK cells, confirmation, counter-screen for KCC2 modulator project, cell-based, counterscreen 1 (AID 1716;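 active = thallium flux rate significantly above the same plate's solvent-only control wells, beyond their mean plus 3 SD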). To be noted: HEK293 parental cells, thallium flux FluoZin2, ouabain; at 10 µM; baseline-ratio fluorescence slope, 10–20 s after thallium.
Assay [7] in a line: inhibitors of TNFa-induced NFkB p65 translocation, primary screen, imaging, HUVEC, MLSMR starter and 10KST1 sets (AID 438;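 active = inhibition above 20% together with a positive visual image hit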;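 also: compound added about 3h40 before a 20 min TNFalpha stimulation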;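 as to inhibition: signal is the nuclear over cytoplasmic p65 intensity ratio per well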). To be noted: HUVEC TNFa-induced p65 nuclear translocation; cell count: measured here: nuclei count (cytotoxicity indicator), at 2.08 µM; inhibition: at 2 µM, stronger effect = higher value, 0% TNFa-plus-vehicle, 100% no-TNFa wells.
A short description of assay [8]: inhibitors of E-selectin induction by TNFa, primary screen, imaging, HUVEC, immunofluorescence, MLSMR starter and 10KST1 sets (AID 487;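 active = visually confirmed hit in the image check and inhibition above 20%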;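 as to inhibition: signal is fraction of cell area covered by stained E-selectin grains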;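 as to nuclei count: 100% = median nuclei count of all wells on the same plate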). The following applies: HUVEC TNFalpha-induced E-selectin immunofluorescence imaging, at 2 µM; inhibition: stronger effect = higher value; nuclei count: measured here: cell number, toxicity.
A short description of assay [9]: DUSP6 inhibitors restoring Erk phosphorylation by chemical complementation, primary imaging in DUSP6-transfected HeLa (AID 609;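 active = compounds giving at least 50% inhibition in the cell-based MKP-3 phosphatase rescue imaging test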;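 as to inhibition: phospho-Erk level distribution per well compared with pooled transfected vehicle control wells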). To be noted: HeLa MKP-3 transfected, phospho-Erk imaging KS statistic, at 10 µM, cells stimulated with TPA for 15 min.
The target of assay [10] is Dual specificity protein phosphatase 6 (Homo sapiens) (UniProt Q16828). Described as above. The following applies: HeLa MKP-3 transfected, phospho-Erk imaging KS statistic; at 10 µM; stronger effect = higher value; cells stimulated with TPA for 15 min.
Sequence of Dual specificity protein phosphatase 6 (Homo sapiens) (Q16828 whole entry, looked up): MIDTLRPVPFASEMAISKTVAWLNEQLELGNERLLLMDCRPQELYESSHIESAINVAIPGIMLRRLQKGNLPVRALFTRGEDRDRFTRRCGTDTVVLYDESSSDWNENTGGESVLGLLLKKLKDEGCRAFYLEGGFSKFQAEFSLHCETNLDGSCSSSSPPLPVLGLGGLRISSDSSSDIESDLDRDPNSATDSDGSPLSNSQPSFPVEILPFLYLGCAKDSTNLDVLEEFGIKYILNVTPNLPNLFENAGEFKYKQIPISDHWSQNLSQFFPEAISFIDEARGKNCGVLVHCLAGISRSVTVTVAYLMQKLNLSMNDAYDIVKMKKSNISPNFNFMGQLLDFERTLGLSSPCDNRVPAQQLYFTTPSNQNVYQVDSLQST
The target in assay [11] is Voltage-gated potassium channel subunit beta-2 (Rattus norvegicus) (UniProt P62483). The experiment in a line: KvBeta enzyme negative modulators, primary screen, biochemical, NADPH fluorescence (AID 622;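 active = fluorescence slope higher than the sample average by over 3 SD, cut at about -0.22 in these data, passing the limit was not always enough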;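 also: slope of raw intensity against log time taken from 70 to 1610 s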). To be noted: recombinant KvBeta, 4-cyanobenzaldehyde reduction, at 10 µM, stronger effect = higher value.
Sequence of Voltage-gated potassium channel subunit beta-2 (Rattus norvegicus) (P62483 whole entry, looked up): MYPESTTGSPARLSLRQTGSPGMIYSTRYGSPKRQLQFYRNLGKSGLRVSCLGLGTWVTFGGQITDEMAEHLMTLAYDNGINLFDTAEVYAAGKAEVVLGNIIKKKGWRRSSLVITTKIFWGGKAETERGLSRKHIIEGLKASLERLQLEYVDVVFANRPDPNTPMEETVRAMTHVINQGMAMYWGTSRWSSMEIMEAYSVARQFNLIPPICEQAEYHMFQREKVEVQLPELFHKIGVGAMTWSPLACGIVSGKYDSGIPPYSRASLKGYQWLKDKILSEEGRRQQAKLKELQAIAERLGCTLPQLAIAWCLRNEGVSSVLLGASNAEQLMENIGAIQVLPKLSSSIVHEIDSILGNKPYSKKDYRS
Assay [12] shares this target. In words: KvBeta positive modulators, primary screen, biochemical, NADPH fluorescence (AID 623;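 active = NADPH fluorescence slope more negative than the mean of all samples by about 3 SD, 99.7% confidence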;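 also: fluorescence intensity change per second fitted from 20 to 320 s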). The following applies: Recombinant KvBeta, NADPH fluorescence decrease slope, 10 min; at 10 µM; stronger effect = lower value.
Assay [13] addresses Muscarinic acetylcholine receptor M4 (Homo sapiens) (UniProt P08173). In words: compounds altering M4/GIRK thallium flux, either direction, primary screen, M4 allosteric agonist project, cell-based, HEK293 M4/GIRK, BTC-AM (AID 625;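 active = fluorescence slope after compound addition differing from the mean of all tested samples at 99.7% confidence, mostly higher but some lower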;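 also: thallium influx through GIRK channels coupled to M4 in HEK293 cells with BTC-AM dye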). To be noted: at 10 µM, actives lie on both sides.
Assay [14] is described as follows: inhibitors of larval lipid processing in zebrafish, primary screen, whole organism, PED6 fluorescence, gall bladder and intestine (AID 686;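 active = a full or partial loss of lipid-probe fluorescence in the fish gall bladder, intestine or both, judged by eye; inactive = no fluorescence loss, or compound toxic to the fish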;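 also: larvae 5 to 7 days old with five fish per well; signal comes from phospholipase A2 cleavage of quenched PED6 carried via bile; overnight exposure to compound and PED6 before scoring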). The following applies: Zebrafish larvae PED6 lipid processing, fluorescence scoring; screened at 20 µM (by protocol).
Assay [15] can be described thus: inhibitors of Chlamydomonas gravitaxis, primary screen, whole organism, Chlamydomonas reinhardtii, WT vs cilia-less mutant, absorbance, 96-well (AID 463189;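 active = inhibition at or above 50% relative to wild type and mutant plate controls; inactive = inhibition below 50%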;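 also: 0% = wild type cc124 cells in DMSO and 100% = ciliumless bld1 mutant cells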). The following applies: OD600 absorbance, 2 days, at 10 µM, stronger effect = higher value.
The nature of assay [16]: inhibitors of mutant huntingtin aggregation, primary screen, imaging, exon1htt(103Q)mCFP cells, high-content imaging (AID 483;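 active = visual image review flags a hit and inhibition of aggregation exceeds 20%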;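 also: compound exposure lasted 3 days before fixation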;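 as to nuclei count: percent of the per-plate median nuclei count of sample wells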). To be noted: exon1htt(103Q)mCFP cell line, aggregate imaging, at 2 µM; inhibition of aggregation: stronger effect = higher value; nuclei count: measured here: cell count, toxicity.
Assay [17] addresses Alpha-2C adrenergic receptor (Homo sapiens) (UniProt P18825). The experiment in a line: modulators of alpha2C/GIRK thallium flux, primary screen, cell-based, HEK293 alpha2C/GIRK1/2 (AID 624;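 active = fluorescence slope after compound addition differing from the mean of all screened samples at 99.7% confidence, in either direction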;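 also: slope of fluorescence ratio to pre-addition baseline per second over 15 to 24 s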). To be noted: thallium flux BTC fluorescence, at 10 µM, actives lie on both sides.
The nature of assay [18]: inhibitors of Sendai virus-induced IRF3 signaling, primary screen, TLR/RLR signaling modifier project, cell-based, Sendai virus stimulus, luciferase, 10K MLSCN set (AID 602276;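 active = inhibition at or above 50% at 10 µM; inactive = inhibition below 50%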;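 also: firefly luciferase from ISG56 promoter only with Renilla not read in this screen; 0% = Sendai virus plus DMSO and 100% = medium plus DMSO without virus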). To be noted: HEK293 RL24 IRF3 luciferase reporter, at 10 µM, stronger effect = higher value. For orientation: In a reporter assay the amount or activity of a reporter protein is the signal.
Assay [19] is described as follows: inhibitors of poly I:C-induced TLR3 signaling, primary screen, cell-based, poly I:C stimulus, luciferase, 10K MLSCN set (AID 602277;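 active = inhibition of the reporter signal at or above 50%; inactive = inhibition below 50%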). To be noted: HEK293-TLR3 RL24 IRF3 luciferase reporter, at 10 µM, stronger effect = higher value.
[20] abbreviates: measured here: cell density z-score.
[21] abbreviates: measured here: nuclear c-Myc green intensity z-score.
[22] abbreviates: measured here: nuclear pErk red intensity z-score, stronger effect = higher value.

Sequence of Muscarinic acetylcholine receptor M4 (Homo sapiens) (P08173 whole entry, looked up): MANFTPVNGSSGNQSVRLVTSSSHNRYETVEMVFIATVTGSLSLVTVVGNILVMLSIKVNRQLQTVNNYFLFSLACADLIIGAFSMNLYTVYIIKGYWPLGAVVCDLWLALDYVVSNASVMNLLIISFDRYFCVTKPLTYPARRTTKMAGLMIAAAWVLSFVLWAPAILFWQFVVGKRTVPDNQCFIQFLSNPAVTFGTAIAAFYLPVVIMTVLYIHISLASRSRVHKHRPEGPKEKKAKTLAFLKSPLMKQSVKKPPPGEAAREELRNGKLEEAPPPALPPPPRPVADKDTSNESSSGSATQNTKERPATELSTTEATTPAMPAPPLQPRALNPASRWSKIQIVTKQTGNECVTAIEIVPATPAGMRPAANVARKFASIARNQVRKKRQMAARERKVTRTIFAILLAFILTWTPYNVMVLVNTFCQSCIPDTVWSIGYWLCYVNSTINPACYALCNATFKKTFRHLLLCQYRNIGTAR
Sequence of Alpha-2C adrenergic receptor (Homo sapiens) (P18825 whole entry, looked up): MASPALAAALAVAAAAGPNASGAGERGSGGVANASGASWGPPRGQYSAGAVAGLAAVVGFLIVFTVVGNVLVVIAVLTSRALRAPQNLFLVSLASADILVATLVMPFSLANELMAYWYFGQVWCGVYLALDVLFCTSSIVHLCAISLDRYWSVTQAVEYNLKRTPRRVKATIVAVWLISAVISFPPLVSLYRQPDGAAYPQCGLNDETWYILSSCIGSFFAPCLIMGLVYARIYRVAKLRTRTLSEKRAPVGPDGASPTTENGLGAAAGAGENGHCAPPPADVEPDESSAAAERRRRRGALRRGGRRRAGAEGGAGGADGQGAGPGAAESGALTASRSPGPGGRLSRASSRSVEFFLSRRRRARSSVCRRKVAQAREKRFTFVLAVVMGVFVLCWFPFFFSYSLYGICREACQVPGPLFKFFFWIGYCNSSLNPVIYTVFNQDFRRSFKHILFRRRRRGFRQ

Take `Cc1ccc(OCC(=O)N2CCN(C(=O)c3cccnc3)CC2)cc1`: in assay [1], the normalised thallium flux (F/F0 slope) was 0.00886 (inactive). Moreover, the normalized thallium flux in assay [2] is 0.00586 (inactive); in [3], 0.0326 (inactive). The raw Tl+ flux slope (below DMSO = inhibition, above = activation) in [4] was 0.0189 (inactive). The thallium flux slope in assay [5] was 0.0114 (inactive).

Take `Cc1ccc(C)c(NC(=S)NNC(=S)Nc2ccc(C(C)C)cc2)c1`: the normalised thallium flux (F/F0 slope) in assay [1] is 0.0145 (inactive). Moreover, the normalized thallium flux in assay [2] is 0.00979 (active). In addition, the thallium flux rate (normalised fluorescence) in [6] was 0.0112 (active). Further, in assay [4], the raw Tl+ flux slope (below DMSO = inhibition, above = activation) is 0.0152 (active). Also, the thallium flux slope in [5] is 0.0121 (inactive).

Consider `CS(=O)(=O)N(CC(=O)N1CCN(c2ccc(F)cc2)CC1)C1CCCCC1`, for which, in assay [1], the normalised thallium flux (F/F0 slope) was 0.00629 (inactive). The normalized thallium flux in assay [2] was 0.00489 (inactive). Moreover, the thallium flux rate (normalised fluorescence) in assay [6] was 0.00762 (inactive). Further, the raw Tl+ flux slope (below DMSO = inhibition, above = activation) in [4] was 0.0176 (active). In assay [5], the thallium flux slope is 0.0102 (inactive).

Regarding `O=C(Nc1ccc2oc(-c3ccccc3F)nc2c1)c1ccco1`, the normalised thallium flux (F/F0 slope) in assay [1] was 0.0157 (inactive). Also, in assay [2], the normalized thallium flux was 0.00477 (inactive). Further, the thallium flux rate (normalised fluorescence) in [6] was 0.00696 (inactive). Also, the raw Tl+ flux slope (below DMSO = inhibition, above = activation) in assay [4] is 0.0137 (inactive). The thallium flux slope in [5] is 0.00945 (inactive).

As for `COc1cccc(NC(=S)NC(=O)c2c(Cl)c(C)nn2C)c1`, the normalised thallium flux (F/F0 slope) in assay [1] was 0.0264 (active). Also, the normalized thallium flux in [2] was 0.063 (active). The thallium flux rate (normalised fluorescence) in assay [6] was 0.0727 (active). In assay [4], the raw Tl+ flux slope (below DMSO = inhibition, above = activation) was 0.066 (active). Besides, the thallium flux slope in assay [5] is 0.0309 (active).

As to `CC1CCCCN1S(=O)(=O)c1ccc(C(=O)Nc2nnc(-c3cccs3)o2)cc1` (centres undefined), the normalised thallium flux (F/F0 slope) in [1] is 0.0106 (inactive). Also, the normalized thallium flux in [2] is 0.0292 (active); in [3], 0.033 (inactive). Moreover, in assay [4], the raw Tl+ flux slope (below DMSO = inhibition, above = activation) was 0.0294 (active). The thallium flux slope in assay [5] is 0.0123 (inactive).

For `Cc1cccc(N(CC(O)CN(C)C)S(=O)(=O)c2ccccc2)c1` (centres undefined), the cell count in [7] amounted to 660. The inhibition in assay [7] is -8.8% (inactive); in [8] it was -9.3% (inactive); in assay [10] it was 1.42% (inactive); in assay [15] it was 30.7% (inactive). Moreover, the nuclei count in [8] is 177%. Besides, the z-score in [9] (setting [20]) was 0.811; in assay [9] (setting [21]), 0.15; in assay [9] (setting [22]), 0.694. In addition, the values for the fluorescence slope in assay [11] and in assay [13] were -0.413 (inactive) and 0.00446 (inactive), respectively. The NADPH fluorescence slope in assay [12] is -6e-05 (inactive). For the same compound, in assay [14], the result was inactive. Moreover, the normalised thallium flux (F/F0 slope) in [1] was 0.00903 (inactive). The normalized thallium flux in [3] is 0.0335 (inactive). In assay [6], the thallium flux rate (normalised fluorescence) is 0.00768 (inactive). For the same compound, the raw Tl+ flux slope (below DMSO = inhibition, above = activation) in assay [4] was 0.0203 (inactive). Further, the thallium flux slope in [5] was 0.0103 (inactive).

For the compound `Cc1c(C)c2cc(Cl)c(O)c(CN3CCCCC3)c2oc1=O`, in [7], the cell count is 393. Moreover, the inhibition in assay [7] is 1.3% (inactive); in [8] it was -14.6% (inactive); in assay [10], 5.26% (inactive); in assay [15], 20.3% (inactive); in [18], 4.19% (inactive); in assay [19] it was 6.59% (inactive). The inhibition of aggregation in assay [16] was -11.8% (inactive). For the same compound, the nuclei count in assay [16] was found to be 100%; in assay [8], 124%. The z-score in assay [9] (setting [20]) was 0.378; in [9] (setting [21]), -1.22; in assay [9] (setting [22]), -0.936. The fluorescence slope in [11] was -0.198 (inactive). Further, the NADPH fluorescence slope in [12] was -2.2e-05 (inactive). Also, the slope in assay [17] is 0.00419 (inactive).

What is called inhibition is the change of the read-out against control, counted positive when it falls.
